Inconclusive results are not listed. Active and inactive are the calls of the source. The calls were made as follows, unless noted: active = hit-call score of the fitted dose curve at least 0.9, where 1 is the maximum; inconclusive = response in the unintended direction; inactive = score below 0.9. Peptide text beside a SMILES is read from it.
Tests used:
[1] = target: Estrogen receptor (Homo sapiens) (UniProt P03372); assay: CCTE_Deisenroth_AIME_384WELL_LUC_Active: CCTE's 384-well Estrogen Receptor Transactivation Assay with AIME metabolic competence (ERTA luciferase; metabolism positive), Deisenroth Lab (AID 2284030)
Estrogen receptor (Homo sapiens), sequence (P03372 whole entry, looked up): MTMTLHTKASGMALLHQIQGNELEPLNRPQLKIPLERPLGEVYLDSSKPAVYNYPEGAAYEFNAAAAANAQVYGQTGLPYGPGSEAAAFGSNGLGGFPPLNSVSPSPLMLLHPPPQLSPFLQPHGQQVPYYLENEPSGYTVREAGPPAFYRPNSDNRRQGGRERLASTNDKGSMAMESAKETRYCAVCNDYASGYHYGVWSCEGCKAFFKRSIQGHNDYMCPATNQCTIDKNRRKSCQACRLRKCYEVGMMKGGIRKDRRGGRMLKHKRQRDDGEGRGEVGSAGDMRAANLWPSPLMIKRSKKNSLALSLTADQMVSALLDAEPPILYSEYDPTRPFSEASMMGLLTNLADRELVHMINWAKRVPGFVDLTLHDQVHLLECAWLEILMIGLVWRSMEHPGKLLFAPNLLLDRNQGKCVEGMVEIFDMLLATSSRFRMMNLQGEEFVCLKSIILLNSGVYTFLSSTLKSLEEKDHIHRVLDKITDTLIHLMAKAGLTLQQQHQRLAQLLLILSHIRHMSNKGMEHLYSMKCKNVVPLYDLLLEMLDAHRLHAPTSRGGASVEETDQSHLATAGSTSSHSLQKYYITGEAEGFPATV
In short: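 AIME metabolism-positive mode: chemicals 0.002 - 200 uM, 2 h with alginate-bound PB/BNF-induced rat S9 → medium to VM7Luc4E2 ERTA, 24 h → luciferase. Positive fit vs 17beta-estradiol; n=4 typical.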

[2] = CCTE_Deisenroth_AIME_384WELL_CTox_Active: Cytotoxicity Assessment (CTOX) in CCTE's 384-well Estrogen Receptor Transactivation Assay with AIME metabolic competence (metabolism positive), Deisenroth Lab (AID 2284037);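 also: chemicals first conditioned 2 h by alginate-bound induced rat liver S9 before cells; activity means signal loss indicating cell death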
In short: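 Chemicals pre-incubated 2 hours with alginate-immobilised phenobarbital/beta-naphthoflavone-induced male Sprague Dawley rat liver S9, then conditioned medium applied 24 hour to VM7Luc4E2 cells. Viability by fluorogenic protease substrate; 10-point series 0.002 - 200 uM.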

[3] = target: Estrogen receptor (Homo sapiens) (UniProt P03372); assay: CCTE_Deisenroth_AIME_384WELL_LUC_Inactive: CCTE's 384-well Estrogen Receptor Transactivation Assay without AIME metabolic competence (ERTA luciferase; metabolism negative), Deisenroth Lab (AID 2284038);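 also: hits raise estrogen receptor luciferase signal so potencies reflect agonists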
In short: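 VM7Luc4E2 ER transactivation, luciferase bioluminescence after 24 h, using medium pre-incubated 2 h with S9-free alginate microspheres. Concentrations 0.002–200 uM; gain of signal fitted relative to 17beta-estradiol.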

[4] = CCTE_Deisenroth_AIME_384WELL_CTox_Inactive: Cytotoxicity Assessment (CTOX) in CCTE's 384-well Estrogen Receptor Transactivation Assay without AIME metabolic competence (metabolism negative), Deisenroth Lab (AID 2284039);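 also: cell viability via live-cell protease substrate cleaved to fluorescent probe; cells exposed 24 h to medium preincubated 2 h with alginate-water beads without S9; loss of fluorescence signal means loss of viability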
In short: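 VM7Luc4E2 human breast cells received conditioned medium from a 2 h incubation of chemical with alginate-water microspheres (no S9), then were exposed 24 h. Viability was read as protease-substrate cleavage to a fluorescent probe; loss of signal was fitted bidirectionally over 0.002–200 uM.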

[5] = target: Estrogen receptor (Homo sapiens) (UniProt P03372); assay: CCTE_Deisenroth_AIME_384WELL_LUC_Shift: CCTE's 384-well Estrogen Receptor Transactivation Assay with AIME metabolic competence data shift (ERTA luciferase; difference in metabolism positive and negative), Deisenroth Lab (AID 2284041; active = hit-call score of the fitted dose curve at least 0.9, where 1 is the maximum; inactive = score below 0.9;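 also: shift is response with S9 minus without S9 so positive means metabolism raised ER signal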)
In short: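 Chemicals (0.002–200 uM, 10 points) pre-incubated 2 h with alginate-encapsulated induced male Sprague Dawley rat liver S9 or S9-free, then medium applied 24 h to VM7Luc4E2 cells; luciferase. Endpoint is per-concentration difference, S9-positive minus negative.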

[6] = CCTE_Deisenroth_AIME_96WELL_CTox_Inactive: Cytotoxicity Assessment (CTOX) in CCTE's 96-well Estrogen Receptor Transactivation Assay without AIME metabolic competence (metabolism negative), Deisenroth Lab (AID 2284029)
In short: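 Metabolism-negative mode: alginate-water lids without rat S9, 2 h pre-incubation of 10-point series (0.002 - 200 uM). Conditioned medium on VM7Luc4E2 cells 24 h; loss of fluorescent live-cell protease signal marks cytotoxicity.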

[7] = CCTE_Shafer_MEA_dev_firing_rate_mean: CCTE's Neural Network Formation Assay for Mean Firing Rate, Shafer Lab (AID 2284031; active = hit-call score of the fitted dose curve at least 0.9, where 1 is the maximum; inactive = score below 0.9)
In short: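 Spike frequency (spikes/recording length, averaged over active electrodes) was recorded on days 5, 7, 9 and 12 and collapsed to AUC; rat cortical cultures received compound continuously over 12 days of network development.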

[8] = CCTE_Shafer_MEA_dev_per_burst_spike_percent: CCTE's Neural Network Formation Assay for Percent of Spikes in a Burst, Shafer Lab (AID 2284032; active = hit-call score of the fitted dose curve at least 0.9, where 1 is the maximum; inactive = score below 0.9)
In short: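 Value is trapezoidal AUC over recordings on days 5, 7, 9 and 12 of the well-mean fraction of spikes falling in single-electrode bursts; rat cortical cultures exposed continuously from plating, treatment renewed DIV 5 and 9, fitted downward against DMSO.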

[9] = CCTE_Shafer_MEA_dev_active_electrodes_number: CCTE's Neural Network Formation Assay for Number of Active Electrodes, Shafer Lab (AID 2284040)
In short: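 Counts electrodes per well firing at least 5 spikes/min, recorded on days 5, 7, 9 and 12 in rat cortical cultures dosed continuously from plating (treatment refreshed DIV 5, 9). Value is the area under the curve over recordings, fitted downward relative to DMSO.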

[10] = CCTE_Shafer_MEA_dev_burst_rate: CCTE's Neural Network Formation Assay for Burst Rate, Shafer Lab (AID 2284042; active = hit-call score of the fitted dose curve at least 0.9, where 1 is the maximum; inactive = score below 0.9)
In short: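 Rat primary cortical cultures on PEI/laminin MEA; compound from plating, re-dosed at DIV 5, 9 media change. Single-electrode bursts/recording length, well mean of active electrodes; AUC over DIV 5–12 recordings; loss-of-signal vs DMSO.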

Measured: AC50

C/C=C/C=C/CCCCCCCO
inactive: [1] | [2] | [3] | [5]
active: [4] 151 µM

O=C(Oc1ccccc1)c1ccccc1O
active: [3] 53.4 µM | [5] 38.4 µM
inactive: [1] | [2] | [4]

CC1=NN(c2ccc(S(=O)(=O)O)cc2)C(=O)C1N=Nc1ccccc1 (centres undefined)
active: [2] 159 µM
inactive: [1] | [3] | [4] | [5]

Oc1ccc(/C=C/c2cc(O)cc(O)c2)cc1
active: [6] 40.5 µM

CCCCCC(=O)OCC
active: [4] 19.8 µM
inactive: [1] | [2] | [3] | [5]

CC(CCC(=O)O)(c1ccc(O)cc1)c1ccc(O)cc1
inactive: [2] | [4]
active: [1] 100 µM | [3] 71.4 µM | [5] 20.7 µM

CCCCCCCCCCCCCCCCCCOS(=O)(=O)O
inactive: [1] | [2] | [3] | [4] | [5]

CCCC(CC)c1ccccc1 (centres undefined)
inactive: [1] | [2] | [3] | [4] | [5]

O=C(O)CCC(=O)O
inactive: [1] | [2] | [3] | [4] | [5]

C=C(C)C1CC=C(C)CC1 (centres undefined)
inactive: [1] | [2] | [3] | [4] | [5]

COC(=O)[C@H](Cc1ccccc1)NC(=O)[C@@H](N)CC(=O)O (H-Asp-Phe-OMe)
inactive: [1] | [7] | [8] | [2] | [3] | [9] | [5] | [10]

Nc1ccc(C(=O)O)cc1
inactive: [1] | [2] | [3] | [4] | [5]

CCCCCC[C@@H](O)C/C=C\CCCCCCCC(=O)OCC(O)CO (some centres undefined)
inactive: [1] | [2] | [3] | [4] | [5]
